# From PubChem BioAssay (EPA / NIEHS)
# Activity calls are given as the source filed them. Rule for the calls: active = hit-call score of the fitted dose curve at least 0.9, where 1 is the maximum; inactive = score below 0.9.
# How the values were obtained:
# Settings in all cases: mRNA level, 48 h; actives raise or lower the signal
# [1] = read-out: Intercellular Adhesion Molecule 1 (ICAM1), ICAM1 (gene 3383); experiment: LTEA_HepaRG_ICAM1: Life Technologies and Expression Analysis (LTEA) Assay for Intercellular Adhesion Molecule 1 (ICAM1) using HepaRG (AID 2283507)
# Method in brief: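 ICAM1 transcript levels measured by qRT-PCR, normalized to three housekeeping genes (ACTB, GAPDH, POLR2A), after 48 h chemical exposure of HepaRG cells. Duplicate eight-point half-log series from 100 uM in 0.5% DMSO; gain or loss fitted against vehicle.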
# [2] = read-out: Insulin-like growth factor-binding protein 1 (IGFBP1), IGFBP1 (gene 3484); experiment: LTEA_HepaRG_IGFBP1: Life Technologies and Expression Analysis (LTEA) Assay for Insulin-like growth factor-binding protein 1 (IGFBP1) using HepaRG (AID 2283508)
# Method in brief: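 Read-out is qRT-PCR transcript level normalized to three housekeeping genes, fitted in both directions against 0.5% DMSO. Differentiated HepaRG cells received eight half-log concentrations (top 100 uM) in duplicate for 48 h in serum-free induction medium.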
# [3] = read-out: Interleukin 6 Receptor (IL6R), IL6R (gene 3570); experiment: LTEA_HepaRG_IL6R: Life Technologies and Expression Analysis (LTEA) Assay for Interleukin 6 Receptor (IL6R) using HepaRG (AID 2283510)
# Method in brief: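 Readout is IL6R transcript level by TaqMan qRT-PCR, normalized to three housekeeping genes and fitted bidirectionally against 0.5% DMSO controls. Human HepaRG cells received chemicals for 48 h in serum-free induction medium, highest concentration 100 uM.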
# [4] = read-out: Potassium channel subfamily K member 1 (KCNK1), KCNK1 (gene 3775); experiment: LTEA_HepaRG_KCNK1: Life Technologies and Expression Analysis (LTEA) Assay for Potassium channel subfamily K member 1 (KCNK1) using HepaRG (AID 2283511)
# Method in brief: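 Gain or loss of KCNK1 mRNA is the read-out, quantified by qRT-PCR against three housekeeping genes after 48 h chemical treatment of human HepaRG liver cells. Concentrations ran from 100 uM downward in half-log steps, vehicle 0.5% DMSO.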
# [5] = read-out: JUN Transcription Factor, JUN (gene 3725); experiment: LTEA_HepaRG_JUN: Life Technologies and Expression Analysis (LTEA) Assay for JUN Transcription Factor using HepaRG (AID 2283513)
# Method in brief: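 Cells plated 48 h, medium switched to serum-free induction medium, then dosed 48 h (100 uM top, half-log dilutions, 0.5% DMSO). RNA isolated; JUN measured by qRT-PCR against three housekeeping genes; gain or loss fitted relative to DMSO.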
# [6] = read-out: Lipase C (LIPC), LIPC (gene 3990); experiment: LTEA_HepaRG_LIPC: Life Technologies and Expression Analysis (LTEA) Assay for Lipase C (LIPC) using HepaRG (AID 2283514)
# Method in brief: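 Read-out is LIPC transcript level by TaqMan qRT-PCR, normalized to three housekeeping genes, after 48 h chemical treatment of human HepaRG liver cells. Curves span eight concentrations topping at 100 uM; activity in either direction scored relative to 0.5% DMSO.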
# [7] = read-out: Lipoprotein lipase (LPL), LPL (gene 4023); experiment: LTEA_HepaRG_LPL: Life Technologies and Expression Analysis (LTEA) Assay for Lipoprotein lipase (LPL) using HepaRG (AID 2283515)
# Method in brief: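 Read-out is LPL transcript level by qRT-PCR, normalized to three housekeeping genes and fitted bidirectionally against the DMSO control. Human HepaRG cells received chemicals for 48 h at up to 100 uM.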
# [8] = read-out: MicroRNA 122 (MIR122), gene 406906; experiment: LTEA_HepaRG_MIR122: Life Technologies and Expression Analysis (LTEA) Assay for MicroRNA 122 (MIR122) using HepaRG (AID 2283516); note: the transcript read is the microRNA miR-122
# Method in brief: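 HepaRG plated 48 h, switched to serum-free induction medium, then treated in duplicate for 48 h (100 uM top, half-log steps, 0.5% DMSO vehicle). RNA isolated, qRT-PCR performed, concentration-response fitted both directions relative to DMSO.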
# [9] = read-out: matrix metalloproteinase-10 (MMP10), MMP10 (gene 4319); experiment: LTEA_HepaRG_MMP10: Life Technologies and Expression Analysis (LTEA) Assay for matrix metalloproteinase-10 (MMP10) using HepaRG (AID 2283517)
# Method in brief: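 Gain or loss of MMP10 mRNA is fitted relative to the 0.5% DMSO vehicle. The human hepatic line HepaRG receives a 48-hour serum-free exposure, in duplicate, with a maximum concentration of 100 uM.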
# MYC, MYC (gene 4609) = experiment: LTEA_HepaRG_MYC: Life Technologies and Expression Analysis (LTEA) Assay for MYC using HepaRG (AID 2283518)
# Method in brief: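 MYC transcript changes, up or down relative to 0.5% DMSO, from TaqMan qRT-PCR normalized to three housekeeping genes. Human HepaRG cultures received chemicals for 48 h at eight half-log concentrations up to 100 uM, in duplicate.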
# [10] = read-out: matrix metalloproteinase-3 (MMP3), MMP3 (gene 4314); experiment: LTEA_HepaRG_MMP3: Life Technologies and Expression Analysis (LTEA) Assay for matrix metalloproteinase-3 (MMP3) using HepaRG (AID 2283519)
# Method in brief: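 HepaRG, human; 48 h dosing, 8 conc. (max 100 uM, half-log), duplicate, 0.5% DMSO. Readout: MMP3 transcript by Fluidigm TaqMan qRT-PCR, ACTB/GAPDH/POLR2A-normalised. Gain or loss fitted vs DMSO.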
# [11] = read-out: Paternally Expressed 10 (PEG10), PEG10 (gene 23089); experiment: LTEA_HepaRG_PEG10: Life Technologies and Expression Analysis (LTEA) Assay for Paternally Expressed 10 (PEG10) using HepaRG (AID 2283520)
# Method in brief: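 HepaRG, 48 h post-plating → serum-free induction medium → 48 h chemical exposure (duplicate, 8-pt, max 100 uM, half-log, 0.5% DMSO) → lysis in RLT → TaqMan qRT-PCR for PEG10, ACTB/GAPDH/POLR2A normalisation.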
# [12] = read-out: Nuclear factor NF-kappa-B p105 subunit (Homo sapiens) (UniProt P19838); experiment: LTEA_HepaRG_NFKB1: Life Technologies and Expression Analysis (LTEA) Assay for Nuclear Factor Kappa B Subunit 1 (NFKB1) using HepaRG (AID 2283521)
# Method in brief: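 Differentiated human HepaRG cells in serum-free induction medium with 0.5% DMSO were exposed for 48 h to eight half-log concentrations, top 100 uM, in duplicate. NFKB1 mRNA measured by Fluidigm TaqMan qRT-PCR, normalised to ACTB, GAPDH and POLR2A; bidirectional fit versus DMSO.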
# [13] = read-out: Protein phosphatase 2A (PPP2R4), PTPA (gene 5524); experiment: LTEA_HepaRG_PPP2R4: Life Technologies and Expression Analysis (LTEA) Assay for Protein phosphatase 2A (PPP2R4) using HepaRG (AID 2283522)
# Method in brief: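 Readout is PPP2R4 transcript level by microfluidic qRT-PCR after 48 h chemical treatment of human HepaRG liver cells. Concentrations spanned 100 uM downward in half-log steps; gain or loss of signal was fitted relative to DMSO.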
# [14] = read-out: Phosphatase and tensin (PTEN), PTEN (gene 5728); experiment: LTEA_HepaRG_PTEN: Life Technologies and Expression Analysis (LTEA) Assay for Phosphatase and tensin (PTEN) using HepaRG (AID 2283523)
# Method in brief: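 Read-out is PTEN transcript level by multiplexed TaqMan qRT-PCR after 48 h chemical treatment of human HepaRG cultures in serum-free induction medium. Concentrations spanned 100 uM downward in half-log steps, 0.5% DMSO throughout; activity fitted in both directions against vehicle.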
# [15] = read-out: solute carrier (SLC22A1), SLC22A1 (gene 6580); experiment: LTEA_HepaRG_SLC22A1: Life Technologies and Expression Analysis (LTEA) Assay for solute carrier (SLC22A1) using HepaRG (AID 2283524)
# Method in brief: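 HepaRG (human liver line), 48 h dosing in serum-free induction medium; 8 conc., half-log down from 100 uM, 0.5% DMSO vehicle, duplicates. Endpoint: SLC22A1 mRNA, qRT-PCR, housekeeping-normalized; gain/loss fit vs DMSO.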
# [16] = read-out: Pyruvate Dehydrogenase Kinase 4 (PDK4), PDK4 (gene 5166); experiment: LTEA_HepaRG_PDK4: Life Technologies and Expression Analysis (LTEA) Assay for Pyruvate Dehydrogenase Kinase 4 (PDK4) using HepaRG (AID 2283525)
# Method in brief: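 In this multiplexed human HepaRG expression assay, cells are treated 48 h with test chemicals across an eight-point range starting at 100 uM. PDK4 mRNA changes, normalized to ACTB/GAPDH/POLR2A, are fitted in both directions relative to vehicle.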
# [17] = read-out: NAD(P)H dehydrogenase [quinone] 1 (NQO1), NQO1 (gene 1728); experiment: LTEA_HepaRG_NQO1: Life Technologies and Expression Analysis (LTEA) Assay for NAD(P)H dehydrogenase [quinone] 1 (NQO1) using HepaRG (AID 2283526)
# Method in brief: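 HepaRG, 48 h post-plating → serum-free induction medium → test chemical 48 h (duplicate, 100 uM top, half-log x8, 0.5% DMSO) → RNA isolation → qRT-PCR, ACTB/GAPDH/POLR2A normalization; bidirectional curve fit vs DMSO baseline.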
# [18] = read-out: Keratin 19 (KRT19), KRT19 (gene 3880); experiment: LTEA_HepaRG_KRT19: Life Technologies and Expression Analysis (LTEA) Assay for Keratin 19 (KRT19) using HepaRG (AID 2283512)
# Method in brief: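 KRT19 transcript measured by TaqMan qRT-PCR, referenced to three housekeeping genes, after HepaRG cells received test chemicals for 48 h. Eight half-log concentrations, top 100 uM, 0.5% DMSO vehicle; increases and decreases both fitted.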
# Nuclear factor NF-kappa-B p105 subunit (Homo sapiens), sequence (P19838 whole entry, looked up): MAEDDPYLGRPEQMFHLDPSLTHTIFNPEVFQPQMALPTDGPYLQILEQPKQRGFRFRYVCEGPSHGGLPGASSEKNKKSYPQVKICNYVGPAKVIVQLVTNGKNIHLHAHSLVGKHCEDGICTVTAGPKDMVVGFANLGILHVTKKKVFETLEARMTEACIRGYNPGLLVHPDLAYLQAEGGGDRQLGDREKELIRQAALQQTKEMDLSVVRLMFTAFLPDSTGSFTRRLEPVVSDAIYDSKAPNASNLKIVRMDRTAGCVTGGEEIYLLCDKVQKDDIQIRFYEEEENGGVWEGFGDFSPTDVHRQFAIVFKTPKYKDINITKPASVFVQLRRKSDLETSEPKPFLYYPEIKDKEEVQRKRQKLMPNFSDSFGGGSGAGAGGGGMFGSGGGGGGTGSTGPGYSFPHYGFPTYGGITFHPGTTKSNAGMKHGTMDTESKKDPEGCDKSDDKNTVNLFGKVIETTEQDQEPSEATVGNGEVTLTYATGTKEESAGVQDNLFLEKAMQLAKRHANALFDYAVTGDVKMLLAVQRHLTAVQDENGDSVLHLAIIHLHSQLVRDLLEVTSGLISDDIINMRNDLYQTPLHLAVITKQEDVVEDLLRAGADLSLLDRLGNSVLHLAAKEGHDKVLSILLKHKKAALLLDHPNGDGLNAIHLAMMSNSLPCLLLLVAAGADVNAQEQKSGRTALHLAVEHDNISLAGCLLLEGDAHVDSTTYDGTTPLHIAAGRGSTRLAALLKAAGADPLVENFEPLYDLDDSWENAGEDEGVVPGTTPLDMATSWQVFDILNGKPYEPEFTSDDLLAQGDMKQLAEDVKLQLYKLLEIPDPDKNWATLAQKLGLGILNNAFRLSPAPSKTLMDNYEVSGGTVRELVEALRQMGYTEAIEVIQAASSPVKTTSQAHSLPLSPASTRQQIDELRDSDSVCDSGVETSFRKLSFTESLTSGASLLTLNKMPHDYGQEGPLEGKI
smiles,measurement,setting,value
CCC(C)(CC)c1cc(NC(=O)c2c(OC)cccc2OC)on1,outcome,[1],inactive
same,AC50,[2],50 µM (active)
same,outcome,[3],inactive
same,outcome,[4],inactive
same,outcome,[5],inactive
same,outcome,[6],inactive
same,outcome,[7],inactive
same,outcome,[8],inactive
same,outcome,[9],inactive
same,AC50,"MYC, MYC (gene 4609)",25.7 µM (active)
same,outcome,[10],inactive
same,AC50,[11],14.2 µM (active)
same,outcome,[12],inactive
same,outcome,[13],inactive
same,outcome,[14],inactive
same,AC50,[15],34.6 µM (active)
same,outcome,[16],inactive
same,outcome,[17],inactive
Cc1cccc(C)c1N,outcome,[1],inactive
same,outcome,[2],inactive
same,outcome,[3],inactive
same,outcome,[4],inactive
same,outcome,[18],inactive
same,outcome,[5],inactive
same,outcome,[6],inactive
same,outcome,[7],inactive
same,outcome,[8],inactive
same,outcome,[9],inactive
same,outcome,"MYC, MYC (gene 4609)",inactive
same,outcome,[10],inactive
same,outcome,[11],inactive
same,outcome,[12],inactive
same,outcome,[13],inactive
same,outcome,[14],inactive
same,outcome,[15],inactive
same,outcome,[16],inactive
CN(C)CCO,outcome,[1],inactive
same,outcome,[2],inactive
same,outcome,[3],inactive
same,outcome,[4],inactive
same,outcome,[18],inactive
same,outcome,[5],inactive
same,outcome,[6],inactive
same,outcome,[7],inactive
same,outcome,[8],inactive
same,outcome,[9],inactive
same,outcome,"MYC, MYC (gene 4609)",inactive
same,outcome,[10],inactive
same,outcome,[11],inactive
same,outcome,[12],inactive
same,outcome,[13],inactive
same,outcome,[14],inactive
same,outcome,[15],inactive
same,outcome,[16],inactive
same,outcome,[17],inactive
Clc1ccc(C(c2ccccc2Cl)C(Cl)(Cl)Cl)cc1 (configuration not stated),outcome,[1],inactive
same,outcome,[2],inactive
same,outcome,[3],inactive
same,outcome,[4],inactive
same,AC50,[18],20.4 µM (active)
same,outcome,[5],inactive
same,AC50,[6],84.4 µM (active)
same,AC50,[7],89.7 µM (active)
same,outcome,[8],inactive
same,outcome,[9],inactive
same,outcome,"MYC, MYC (gene 4609)",inactive
same,outcome,[10],inactive
same,outcome,[12],inactive
same,outcome,[13],inactive
same,outcome,[14],inactive
same,outcome,[15],inactive
same,outcome,[16],inactive
same,outcome,[17],inactive
Clc1ccc(Cl)cc1,outcome,[1],inactive
same,outcome,[2],inactive
same,outcome,[3],inactive
same,outcome,[4],inactive
same,outcome,[18],inactive
same,outcome,[5],inactive
same,outcome,[6],inactive
same,outcome,[7],inactive
same,outcome,[8],inactive
same,outcome,[9],inactive
same,outcome,"MYC, MYC (gene 4609)",inactive
same,outcome,[10],inactive
same,outcome,[11],inactive
same,outcome,[12],inactive
same,outcome,[13],inactive
same,outcome,[14],inactive
same,outcome,[15],inactive
same,outcome,[16],inactive
same,outcome,[17],inactive
